Source: PubChem BioAssay
NS1 function inh: inhibitors of influenza NS1 protein function. Potency, µM (highest dose often 46.1 µM). AID 2326. hit rate 0.4% among 270,000; calls by dose curve; also: actives are rising curves; nearly all actives have a fitted effect of over 50% in size
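OD600 was taken as the measure of yeast growth restored by compound in an NS1-expressing S. cerevisiae strain. Cells had been washed out of glucose medium and diluted 1:100 into galactose -URA medium, pH 6.0.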
SARS PLpro yeast: inhibitors of SARS-CoV papain-like protease in yeast; AID 485353; hit rate 0.19% among 330,000; Potency, µM (series often up to 32.9 µM), most hits filed as activators; S. cerevisiae expressing SARS-CoV PLpro, growth rescue; calls by dose curve; also: nearly all actives have a fitted effect of over 55% in size
Shiga toxin inh: blocks Shiga toxin action in Vero cells; Vero cells, Shiga toxin protein synthesis inhibition reporter; inhibition, % at 38.7 µM; hit rate 9.2% among 290,000; in the data active = inhibition mostly above about 28%, no sharp cut-off; inactive = mostly below about 43%
LmPK inh: inhibitors of Leishmania mexicana pyruvate kinase | hit rate 0.37% among 290,000 | Potency, µM (series often up to 57.5 µM), hits mostly inhibitors | purified LmPK, Kinase-Glo ATP luminescence, 1 h | Q27686
Target sequence (Q27686 whole entry, looked up): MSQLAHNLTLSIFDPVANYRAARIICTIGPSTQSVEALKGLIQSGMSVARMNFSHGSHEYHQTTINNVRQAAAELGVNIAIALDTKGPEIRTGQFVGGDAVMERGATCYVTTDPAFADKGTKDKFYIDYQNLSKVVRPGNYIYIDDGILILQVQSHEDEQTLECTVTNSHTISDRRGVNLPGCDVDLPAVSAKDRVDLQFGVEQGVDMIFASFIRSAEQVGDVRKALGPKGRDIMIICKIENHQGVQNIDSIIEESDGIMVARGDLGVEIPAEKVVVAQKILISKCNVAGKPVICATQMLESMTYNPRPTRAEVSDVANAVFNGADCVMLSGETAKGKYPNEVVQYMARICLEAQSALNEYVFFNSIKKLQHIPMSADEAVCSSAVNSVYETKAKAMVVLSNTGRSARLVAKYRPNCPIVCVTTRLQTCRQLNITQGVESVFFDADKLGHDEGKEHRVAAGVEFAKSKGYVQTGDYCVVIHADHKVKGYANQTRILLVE
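qHTS format; LmPK 0.1 nM; substrates PEP 0.5 mM and ADP 0.1 mM. One-hour room-temperature incubation, then coupled luciferase luminescence; 0.5 nM enzyme wells mark activation.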
CHX counter: counter-screen for Shiga toxin inhibitors: cycloheximide protein synthesis inhibition | cell reporter, cycloheximide protein synthesis inhibition counterscreen | AID 2314 | hit rate 12% among 300,000 | max response, %; in the data active = max response mostly above about 13%, no sharp cut-off; inactive = mostly below about 14%; also: read at 38.3 µM for the half of the compounds with a filed dose
Tb PYK inh: T. brucei pyruvate kinase inhibition. TbPYK enzyme, Kinase-Glo Plus ATP luminescence, 45 min. Q57TT1. hit rate 0.12% among 410,000. Potency, µM (top dose mostly 76.8 µM), actives largely listed as inhibitors; also: nearly all actives have a fitted effect of over 50% in size
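Luminescent Kinase-Glo Plus end-point after 45 min room-temperature reaction of T. brucei pyruvate kinase started with 130 uM ADP (final). Buffer TEA 50 mM pH 7.2 with KCl, MgCl2, BSA, Tween-20; titration-based qHTS with fitted concentration-effect curves.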
Of the large screens only hits and unclear results are named; the others gave an inactive call. Many of the other results were omitted from the sample, so hits are more common in it than they were. Unless noted, calls follow the shape of the dose curve; as a rule, active = well fitted curve in the direction sought with a large enough effect; inconclusive = small, poorly fitted or top-dose-only effect, or another doubt; inactive = no such curve, though single readings can be large; an effect the other way counts as inactive or inconclusive.

CCc1nn(CC(=O)N2CCN(c3cccc(C(F)(F)F)c3)CC2)c(=O)c2cccn12	none (no result: NS1 function inh, SARS PLpro yeast, Shiga toxin inh, LmPK inh, CHX counter)
CCOC(=O)c1c(NC(=O)CSc2cn(CCNC(=O)c3ccccc3OC)c3ccccc23)sc2c1CCC2	none (no result: NS1 function inh, SARS PLpro yeast, Shiga toxin inh, LmPK inh, CHX counter)
Cc1ccc(NC(=O)Nc2cnc3ccccc3c2)cc1	Shiga toxin inh 45, CHX counter 30
CCOC(=O)N1CCN(C(=O)c2ccc3c(c2)N(Cc2cccc(Cl)c2)C(=O)c2ccccc2S3=O)CC1 (stereo not drawn)	none
O=C(Nc1cccnc1)c1ccc(-c2cc(Cl)ccc2Cl)o1	CHX counter 22
CN1C(=O)C(Cl)(Cl)C(=O)c2ccccc21	CHX counter 18, Tb PYK inh 14µM
Cc1ccccc1-c1nnn(CC(=O)Nc2ccc3c(c2)OCCO3)n1	Shiga toxin inh 141, CHX counter 58 (no result: NS1 function inh)
O=c1c(Cl)c(Cl)cnn1Cc1nnc(-c2ccc(Cl)cc2)o1	CHX counter 50 (no result: NS1 function inh)
CCOc1ccc(CNC(=O)Cn2c(=O)c3cccn3c3ccc(F)cc32)cc1OC	none (no result: NS1 function inh, SARS PLpro yeast, Shiga toxin inh, LmPK inh, CHX counter)
Cc1cc(C(=O)COC(=O)c2cccnc2Cl)c(C)n1CC1CCCO1 (stereo not drawn)	LmPK inh 25µM
O=C(NCc1cccc(Br)c1)c1cccn1-c1nnc(N2CCCCC2)s1	none (no result: NS1 function inh, SARS PLpro yeast, Shiga toxin inh, LmPK inh, CHX counter)
Nc1nc(SCC(=O)Nc2ccccc2)nc2nc3c(cc12)CCCC3	NS1 function inh inconclusive, Shiga toxin inh 63, CHX counter 17
CCN1C(=O)NC(=O)/C(=C\c2ccc(N3CCOCC3)cc2OC)C1=O	Shiga toxin inh 56, CHX counter 67 (no result: Tb PYK inh)
N=C(c1ccc([N+](=O)[O-])cc1)N1CCCCC1	none
CCOc1ccc(S(=O)(=O)N2CCC(C(=O)NCc3ccco3)CC2)cc1C	none
Cc1[nH]nc(C(F)(F)F)c1N=NN1CCOCC1	none (no result: NS1 function inh, SARS PLpro yeast, Shiga toxin inh, LmPK inh, CHX counter)
CC(/C=N/NC(=O)c1n[nH]c2c1CCC2)=C\c1ccccc1	none
COc1ccc2oc(=O)cc(CN3CCN(c4ccc(F)cc4)CC3)c2c1	none (no result: NS1 function inh, SARS PLpro yeast, Shiga toxin inh, LmPK inh, CHX counter)
O=C1CC(Sc2nnnn2-c2ccccc2)C(=O)N1c1cccc(Cl)c1 (stereo not drawn)	CHX counter 20.5, Tb PYK inh inconclusive
CCOC(=O)c1sc(=NC(=O)c2ccc(OC(C)C)cc2)n(C)c1C	none (no result: NS1 function inh)
O=C(Nc1nnc(CCc2ccccc2)s1)c1ccccc1F	CHX counter 26.1
COc1ccc(Br)cc1C1CC(=O)C(C)C(c2cc(Br)ccc2OC)N1 (stereo not drawn)	none
COc1ccc(/C=C(\CC(=O)O)c2nc3ccccc3o2)cc1	Shiga toxin inh 108, CHX counter 39 (no result: NS1 function inh)
Cc1ccc(NC(=O)Nc2cccc(C)n2)cc1	Shiga toxin inh 103, CHX counter 49
CSc1ccccc1NC(=O)Cc1ccccc1	none
Cc1cc(C(=O)N/N=C/c2cccc([N+](=O)[O-])c2)c(C)n1-c1ccccc1	Shiga toxin inh 87, CHX counter 43
O=C(COC(=O)/C=C/c1ccccc1)NCCC1=CCCCC1	none
O=C(COC(=O)C1=COCCO1)Nc1ccc2c(c1)OCO2	CHX counter 38.8
O=C(c1ccc(S(=O)(=O)N2CCCCC2)cc1)N1CCN(Cc2ccc3c(c2)OCO3)CC1	none
CCN(Cc1ccccc1)C(=O)CCS(=O)(=O)c1ccc2c(c1)n(C)c(=O)c(=O)n2C	none
N#C/C(=C\c1cccs1)c1nc2ccccc2[nH]1	Shiga toxin inh 106.7, CHX counter 31.6
c1cncc(CSc2ncnc3nc[nH]c23)c1	none (no result: SARS PLpro yeast, Shiga toxin inh, LmPK inh, CHX counter, Tb PYK inh)
COc1ccc(CN2CCNC(=O)C2CC(=O)NC2CCCC2)c(OC)c1 (stereo not drawn)	none
COc1cccc(CNS(=O)(=O)c2ccc3c(c2)CCN3C(=O)C2CC2)c1	none (no result: NS1 function inh)
Cc1cccc(NC(=O)CSc2nsc(SCC(=O)Nc3cccc(C)c3)c2C#N)c1	CHX counter 11.7
COc1cc(OC)cc(C(=O)OCC(=O)NCc2ccco2)c1	none (no result: NS1 function inh, Shiga toxin inh, LmPK inh, CHX counter)
COc1cccc(/C=C/C(=O)OCC(=O)Nc2cccc(S(=O)(=O)N(C)C)c2)c1	CHX counter 15 (no result: NS1 function inh)
Cc1ccc2nc3c(cc(S(=O)(=O)c4ccccc4)c(=N)n3Cc3ccco3)c(=O)n2c1	Shiga toxin inh 39, CHX counter 33
Cc1ccc(NC(=O)CN2C(=O)c3ccccc3C2=O)c(C)c1	none
c1ccc(CNc2ncnc3c2oc2ccccc23)nc1	Shiga toxin inh 59, CHX counter 23
COc1ccc(NC2=Nc3cccc4cccc2c34)cc1OC	none
CCCNC(=O)C1CN(C(=O)c2nn(Cc3ccccc3)c(=O)c3ccccc23)c2ccccc2O1 (stereo not drawn)	none (no result: NS1 function inh, Shiga toxin inh, LmPK inh, CHX counter)
